# In all, about 2,900 compounds were measured (“NF-kB SEAP reporter activity, fold change vs agonist alone”: median about 0.99, highest 2% from about 2.6 on). What follows is part of a selection rich in the highest values, with near analogues and random picks from the rest.
# Key:
# RAW-Dual [1] = assay: NF-kB SEAP reporter activity, fold change vs agonist alone; higher = enhanced NF-kB activity
# Outline: (§1)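 Library stock was pin-tooled at 50 nL into 384-well plates of RAW-Dual macrophages (50,000 cells/well, DMEM), followed 1 h later by a PRR agonist, and the cells were kept at 37 °C, 5% CO2. Supernatant collected after 20 hours was read for IRF by QuantiLuc luminescence and for NF-κB by QuantiBlue absorbance at 620 nm. Reporter activity is fold change over agonist-alone wells, and a well counted as cytotoxic when its IncuCyte confluency was below 70% of agonist controls in both mask sets.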
# RAW-Dual [2] = assay: NF-kB SEAP reporter activity, fold change vs agonist alone; cytotoxicity flag (confluency mask): not cytotoxic; higher = enhanced NF-kB activity
# Outline: as §1
# RAW-Dual [3] = assay: NF-kB SEAP reporter activity, fold change vs agonist alone; cytotoxicity flag (confluency mask): cytotoxic (confluency <70% of control); higher = enhanced NF-kB activity
# Outline: as §1
# [4] = library stock concentration (final ~1000-fold dilution): 10 mM, cytotoxicity flag (confluency mask): not cytotoxic, agonist: Imiquimod (TLR7) […]
# [5] = library stock concentration (final ~1000-fold dilution): 10 mM, cytotoxicity flag (confluency mask): not cytotoxic, agonist: MPLA (TLR4) […]
# [6] = agonist: ODN 1826 (TLR9) 0.5 ug/mL
# [7] = agonist: Pam2CSK4 (TLR2/6) 0.1 ug/mL
# [8] = agonist: Pam3CSK4 (TLR2/1) 0.1 ug/mL
# [9] = library stock concentration (final ~1000-fold dilution): 10 mM, cytotoxicity flag (confluency mask): cytotoxic (confluency <70% of control), agonist: Imiquimod (TLR7) […]
# [10] = library stock concentration (final ~1000-fold dilution): 10 mM, cytotoxicity flag (confluency mask): cytotoxic (confluency <70% of control), agonist: MPLA (TLR4) […]
smiles,measurement,setting,value
CC(NC(=O)C(=O)Nc1ccccc1C(C)(C)C)C(=O)NC(CC(=O)O)C(=O)COc1c(F)c(F)cc(F)c1F (configuration not stated),NF-kB SEAP reporter activity,RAW-Dual [1]; [4],1.15
same,NF-kB SEAP reporter activity,RAW-Dual [1]; [5],0.848
CC(NC(=O)C(=O)Nc1ccccc1C(C)(C)C)C(=O)NC(CC(=O)O)C(=O)COc1c(F)c(F)cc(F)c1F (configuration not stated) (library stock concentration (final ~1000-fold dilution): 10 mM),NF-kB SEAP reporter activity,RAW-Dual [2]; agonist: LPS (TLR4) 0.1 ug/mL,0.607
same,NF-kB SEAP reporter activity,RAW-Dual [2]; [6],1.25
same,NF-kB SEAP reporter activity,RAW-Dual [2]; [7],0.912
same,NF-kB SEAP reporter activity,RAW-Dual [2]; [8],1.17
CCOC(=O)Nc1cc(-c2ccc(C)c(NS(C)(=O)=O)c2)nn2c(C)nnc12 (library stock concentration (final ~1000-fold dilution): 10 mM),NF-kB SEAP reporter activity,RAW-Dual [2]; agonist: LPS (TLR4) 0.1 ug/mL,3.81
same,NF-kB SEAP reporter activity,RAW-Dual [2]; [6],1.93
same,NF-kB SEAP reporter activity,RAW-Dual [2]; [7],0.828
same,NF-kB SEAP reporter activity,RAW-Dual [2]; [8],1.44
CCOC(=O)Nc1cc(-c2ccc(C)c(NS(C)(=O)=O)c2)nn2c(C)nnc12,NF-kB SEAP reporter activity,RAW-Dual [1]; [4],1.43
same,NF-kB SEAP reporter activity,RAW-Dual [1]; [5],2.52
CCOC(=O)C1=CC(OC(CC)CC)C(NC(C)=O)C(N)C1 (configuration not stated) (library stock concentration (final ~1000-fold dilution): 2 mM),NF-kB SEAP reporter activity,RAW-Dual [2]; agonist: LPS (TLR4) 0.1 ug/mL,1.17
same,NF-kB SEAP reporter activity,RAW-Dual [2]; [6],1.08
same,NF-kB SEAP reporter activity,RAW-Dual [2]; [7],1.16
same,NF-kB SEAP reporter activity,RAW-Dual [2]; [8],1.11
CCOC(=O)C1=CC(OC(CC)CC)C(NC(C)=O)C(N)C1 (configuration not stated),NF-kB SEAP reporter activity,"RAW-Dual [1]; library stock concentration (final ~1000-fold dilution): 2 mM, cytotoxicity flag (confluency mask): not cytotoxic, agonist: Imiquimod (TLR7) […]",0.848
same,NF-kB SEAP reporter activity,"RAW-Dual [1]; library stock concentration (final ~1000-fold dilution): 2 mM, cytotoxicity flag (confluency mask): not cytotoxic, agonist: MPLA (TLR4) […]",1.03
N#Cc1cnc(Nc2cc(NCC3CNCCO3)c(C(F)(F)F)cn2)cn1 (configuration not stated),NF-kB SEAP reporter activity,RAW-Dual [1]; [4],1.66
same,NF-kB SEAP reporter activity,RAW-Dual [1]; [5],0.936
N#Cc1cnc(Nc2cc(NCC3CNCCO3)c(C(F)(F)F)cn2)cn1 (configuration not stated) (library stock concentration (final ~1000-fold dilution): 10 mM),NF-kB SEAP reporter activity,RAW-Dual [2]; agonist: LPS (TLR4) 0.1 ug/mL,1.37
same,NF-kB SEAP reporter activity,RAW-Dual [2]; [6],1.25
same,NF-kB SEAP reporter activity,RAW-Dual [2]; [7],1.34
same,NF-kB SEAP reporter activity,RAW-Dual [2]; [8],1.5
CS(=O)c1ccc(-c2nc(-c3ccc(F)cc3)c(-c3ccncc3)[nH]2)cc1 (configuration not stated) (library stock concentration (final ~1000-fold dilution): 10 mM),NF-kB SEAP reporter activity,RAW-Dual [2]; agonist: LPS (TLR4) 0.1 ug/mL,2.27
same,NF-kB SEAP reporter activity,RAW-Dual [2]; [6],0.762
same,NF-kB SEAP reporter activity,RAW-Dual [2]; [7],0.716
same,NF-kB SEAP reporter activity,RAW-Dual [2]; [8],1.02
COc1ccc2cc(-c3[nH]c(-c4ccc(S(C)=O)cc4)nc3-c3ccncc3)ccc2c1 (configuration not stated),NF-kB SEAP reporter activity,RAW-Dual [1]; [4],1.81
same,NF-kB SEAP reporter activity,RAW-Dual [1]; [5],2.57
CS(=O)c1ccc(-c2nc(-c3ccc(F)cc3)c(-c3ccncc3)[nH]2)cc1 (configuration not stated),NF-kB SEAP reporter activity,RAW-Dual [1]; [4],1.52
same,NF-kB SEAP reporter activity,RAW-Dual [1]; [5],1.61
COc1ccc2cc(-c3[nH]c(-c4ccc(S(C)=O)cc4)nc3-c3ccncc3)ccc2c1 (configuration not stated) (library stock concentration (final ~1000-fold dilution): 10 mM),NF-kB SEAP reporter activity,RAW-Dual [2]; agonist: LPS (TLR4) 0.1 ug/mL,3.42
same,NF-kB SEAP reporter activity,RAW-Dual [2]; [6],2.22
same,NF-kB SEAP reporter activity,RAW-Dual [2]; [7],1.74
same,NF-kB SEAP reporter activity,RAW-Dual [2]; [8],2.04
CCS(=O)(=O)N1CCN(c2ccc(Nc3ncc(C(N)=O)c(NC4CC4)n3)cc2)CC1.Cl (library stock concentration (final ~1000-fold dilution): 10 mM),NF-kB SEAP reporter activity,RAW-Dual [3]; agonist: LPS (TLR4) 0.1 ug/mL,0.273
same,NF-kB SEAP reporter activity,RAW-Dual [3]; [6],0.218
same,NF-kB SEAP reporter activity,RAW-Dual [3]; [7],0.0746
same,NF-kB SEAP reporter activity,RAW-Dual [3]; [8],0.121
CCS(=O)(=O)N1CCN(c2ccc(Nc3ncc(C(N)=O)c(NC4CC4)n3)cc2)CC1.Cl,NF-kB SEAP reporter activity,RAW-Dual [1]; [9],0.23
same,NF-kB SEAP reporter activity,RAW-Dual [1]; [10],0.398
CCOc1ccc(Cc2cc(C3OC(CO)C(O)C(O)C3O)ccc2Cl)cc1 (configuration not stated),NF-kB SEAP reporter activity,RAW-Dual [1]; [4],1.04
same,NF-kB SEAP reporter activity,RAW-Dual [1]; [5],1.03
CCOc1ccc(Cc2cc(C3OC(CO)C(O)C(O)C3O)ccc2Cl)cc1 (configuration not stated) (library stock concentration (final ~1000-fold dilution): 10 mM),NF-kB SEAP reporter activity,RAW-Dual [2]; agonist: LPS (TLR4) 0.1 ug/mL,1.04
same,NF-kB SEAP reporter activity,RAW-Dual [2]; [6],1.2
same,NF-kB SEAP reporter activity,RAW-Dual [2]; [7],1.01
same,NF-kB SEAP reporter activity,RAW-Dual [2]; [8],1.1
CCC1(O)CC2CN(CCc3c([nH]c4ccccc34)C(C(=O)OC)(c3cc4c(cc3OC)N(C=O)C3C(O)(C(=O)OC)C(OC(C)=O)C5(CC)C=CCN6CCC43C65)C2)C1.O=S(=O)(O)O (configuration not stated),NF-kB SEAP reporter activity,RAW-Dual [1]; [4],2.54
same,NF-kB SEAP reporter activity,RAW-Dual [1]; [5],2.37
CCC1=CC2CN(C1)Cc1c([nH]c3ccccc13)C(C(=O)OC)(c1cc3c(cc1OC)N(C)C1C(O)(C(=O)OC)C(OC(C)=O)C4(CC)C=CCN5CCC31C54)C2 (configuration not stated) (library stock concentration (final ~1000-fold dilution): 10 mM),NF-kB SEAP reporter activity,RAW-Dual [3]; agonist: LPS (TLR4) 0.1 ug/mL,5.34
same,NF-kB SEAP reporter activity,RAW-Dual [3]; [6],0.35
same,NF-kB SEAP reporter activity,RAW-Dual [3]; [7],1.78
same,NF-kB SEAP reporter activity,RAW-Dual [3]; [8],1.95
CCC1(O)CC2CN(CCc3c([nH]c4ccccc34)C(C(=O)OC)(c3cc4c(cc3OC)N(C=O)C3C(O)(C(=O)OC)C(OC(C)=O)C5(CC)C=CCN6CCC43C65)C2)C1.O=S(=O)(O)O (configuration not stated) (library stock concentration (final ~1000-fold dilution): 10 mM),NF-kB SEAP reporter activity,RAW-Dual [2]; agonist: LPS (TLR4) 0.1 ug/mL,5.34
same,NF-kB SEAP reporter activity,RAW-Dual [2]; [6],3.28
same,NF-kB SEAP reporter activity,RAW-Dual [2]; [7],1.99
same,NF-kB SEAP reporter activity,RAW-Dual [2]; [8],2.22
CCC1=CC2CN(C1)Cc1c([nH]c3ccccc13)C(C(=O)OC)(c1cc3c(cc1OC)N(C)C1C(O)(C(=O)OC)C(OC(C)=O)C4(CC)C=CCN5CCC31C54)C2 (configuration not stated),NF-kB SEAP reporter activity,RAW-Dual [1]; [9],2.47
same,NF-kB SEAP reporter activity,RAW-Dual [1]; [10],2.6
CCC1(O)CC2CN(CCc3c([nH]c4ccccc34)C(C(=O)OC)(c3cc4c(cc3OC)N(C)C3C(O)(C(=O)OC)C(OC(C)=O)C5(CC)C=CCN6CCC43C65)C2)C1.O=S(=O)(O)O (configuration not stated),NF-kB SEAP reporter activity,RAW-Dual [1]; [9],2.51
same,NF-kB SEAP reporter activity,RAW-Dual [1]; [10],2.53
CCC1(O)CC2CN(CCc3c([nH]c4ccccc34)C(C(=O)OC)(c3cc4c(cc3OC)N(C)C3C(O)(C(=O)OC)C(OC(C)=O)C5(CC)C=CCN6CCC43C65)C2)C1.O=S(=O)(O)O (configuration not stated) (library stock concentration (final ~1000-fold dilution): 10 mM),NF-kB SEAP reporter activity,RAW-Dual [3]; agonist: LPS (TLR4) 0.1 ug/mL,5.91
same,NF-kB SEAP reporter activity,RAW-Dual [3]; [6],2.96
same,NF-kB SEAP reporter activity,RAW-Dual [3]; [7],1.48
same,NF-kB SEAP reporter activity,RAW-Dual [3]; [8],1.94
C=CC(=O)Nc1cc(Nc2nccc(-c3cn(C)c4ccccc34)n2)c(OC)cc1N(C)CCN(C)C.CS(=O)(=O)O,NF-kB SEAP reporter activity,RAW-Dual [1]; [10],1.91

# Source: the supplement of paper PMC10037445
